Compound activity (PubChem)
EPAC2 ag: qHTS for Agonist of cAMP-regulated guanine nucleotide exchange factor 4 (EPAC2): primary screen. Rap guanine nucleotide exchange factor 4 (Homo sapiens), Q8WZA2. EPAC2 activation, biochemical qHTS; response scale: 100% = 6.5 mM cAMP response. Potency, µM (titrated, usually from 154 µM), for inactives: top-dose activation, actives largely listed as activators. hit rate 0.079% among 360,000; also: potency is read from the fitted curve at half-maximal effect; nearly all actives have a fitted effect of over 50% in size
Target sequence (Q8WZA2 whole entry, looked up): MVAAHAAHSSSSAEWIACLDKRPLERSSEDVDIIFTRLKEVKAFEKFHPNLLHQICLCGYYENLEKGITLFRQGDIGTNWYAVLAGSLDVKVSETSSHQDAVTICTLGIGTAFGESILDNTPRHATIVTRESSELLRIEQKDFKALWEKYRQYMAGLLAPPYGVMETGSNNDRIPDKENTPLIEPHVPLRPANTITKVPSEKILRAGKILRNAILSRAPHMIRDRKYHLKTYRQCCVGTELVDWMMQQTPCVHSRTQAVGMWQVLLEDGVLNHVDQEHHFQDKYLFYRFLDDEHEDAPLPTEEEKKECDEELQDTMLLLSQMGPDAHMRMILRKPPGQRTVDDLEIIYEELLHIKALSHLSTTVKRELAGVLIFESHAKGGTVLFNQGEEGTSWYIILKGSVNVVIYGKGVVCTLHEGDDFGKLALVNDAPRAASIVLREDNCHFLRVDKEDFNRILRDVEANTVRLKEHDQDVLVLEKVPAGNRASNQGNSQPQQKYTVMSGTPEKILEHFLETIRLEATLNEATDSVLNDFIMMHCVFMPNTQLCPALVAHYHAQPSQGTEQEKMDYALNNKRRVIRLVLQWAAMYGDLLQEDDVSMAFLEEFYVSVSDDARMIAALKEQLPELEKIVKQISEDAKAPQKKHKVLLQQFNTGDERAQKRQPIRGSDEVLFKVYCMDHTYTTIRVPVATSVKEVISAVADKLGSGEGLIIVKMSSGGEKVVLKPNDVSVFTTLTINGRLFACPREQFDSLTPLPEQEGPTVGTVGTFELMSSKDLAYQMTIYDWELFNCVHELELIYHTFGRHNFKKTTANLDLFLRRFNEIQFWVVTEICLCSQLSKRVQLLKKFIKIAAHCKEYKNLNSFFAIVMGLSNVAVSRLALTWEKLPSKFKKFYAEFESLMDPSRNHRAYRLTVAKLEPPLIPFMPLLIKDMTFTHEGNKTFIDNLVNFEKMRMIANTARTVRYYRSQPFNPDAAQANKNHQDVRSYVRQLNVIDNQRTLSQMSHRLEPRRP
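Nucleotide exchange monitored as fluorescence drop when BODIPY-GDP leaves Rap1B. Reaction: 100 nM EPAC2, 250 nM RAP1B-BODIPY-GDP, 50 uM GDP, room temperature, kinetic read over 30 min. Activity expressed relative to 6.5 mM cAMP.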
IL2 activator: qHTS of IL-2 Activators; IL-2 activation reporter assay, cell-based qHTS; stimulated with anti-CD3/CD4/CD28 beads; in transgenic mouse T cells; activation, % (series mostly up to about 46 µM); hit rate 0.065% among 360,000; AID 652025, 2013; in the data active = activation above about 50%; inconclusive = mostly about 30% to 49%; also: 0% is about no effect
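Unstimulated transgenic mouse T cells, 750 per well, received compound and, after 60 minutes, anti-CD3/anti-CD4 bead plus anti-CD28 stimulation. EGFP and DsRed were quantified after 18 hours.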
EPAC1 antag: qHTS for Antagonist of cAMP-regulated guanine nucleotide exchange factor 3 (EPAC1): primary screen. Rap guanine nucleotide exchange factor 3 (Homo sapiens), O95398. hit rate 0.14% among 360,000. AID 720709, 2013. EPAC1 GEF assay, Rap1b-BODIPY-GDP exchange fluorescence. Potency, µM (highest dose often 115 µM), for inactives: at the top dose activity change, negative = inhibition, actives largely listed as inhibitors;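 also: potency is read from the fitted curve at half-maximal effect; plate controls were vehicle for no effect and positive control for full effect; nearly all actives have a fitted effect of over 50% in size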
EPAC1 ag: qHTS for Agonist of cAMP-regulated guanine nucleotide exchange factor 3 (EPAC1): primary screen | Rap guanine nucleotide exchange factor 3 (Homo sapiens), O95398 | EPAC1 agonist qHTS, biochemical assay; response scale: 100% = response to 6.5 mM cAMP | Potency, µM (series often up to 154 µM), for the others: top-dose activation, hits mostly activators | hit rate 0.073% among 360,000; also: potency is read from the fitted curve at half-maximal effect; nearly all actives have a fitted effect of over 60% in size
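Multi-concentration qHTS readout: loss of Rap1B-bound BODIPY-GDP fluorescence driven by 100 nM EPAC1 with excess GDP (50 uM), monitored kinetically at room temperature; agonist response expressed relative to 6.5 mM cAMP.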
PKM2 act: qHTS Assay for Activators of Human Muscle isoform 2 Pyruvate Kinase; Pyruvate kinase PKM (Homo sapiens), P14618; purified PKM2, Kinase-Glo ATP luminescence, activation; response scale: 0% is enzyme alone, no compound; Potency, µM (titrated, usually from 57.5 µM), inactives show at the top dose activation, hits mostly activators; hit rate 0.34% among 260,000; AID 1631, 2009; also: potency is read from the fitted curve at half-maximal effect; % is scaled to controls: 0 for no effect and ±100 for the full control effect; nearly all actives have a fitted effect of over 55% in size
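ATP formation by purified human PK-M2, quantified via coupled luciferase luminescence after 1 h at room temperature with 0.1 mM ADP and 0.5 mM PEP final.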
EPAC2 antag: qHTS for Antagonist of cAMP-regulated guanine nucleotide exchange factor 2 (EPAC2): primary screen | hit rate 0.18% among 360,000 | Potency, µM (series often up to 114 µM), for the others: at the top dose activity, negative = inhibition, most hits filed as inhibitors | AID 720708, 2013 | Rap guanine nucleotide exchange factor 4 (Homo sapiens), Q8WZA2 | EPAC2 GEF exchange of Rap1B-BODIPY-GDP, fluorescence; also: potency is read from the fitted curve at half-maximal effect; % is scaled to controls: 0 for no effect and ±100 for the full control effect; nearly all actives have a fitted effect of over 45% in size
HeLa viability: Secondary assay for Activators of Human Pyruvate Kinase M2 isoform - Cell Titer Glo cytotoxicity assay; shares compounds with PKM2 act; HeLa viability, CellTiter-Glo ATP luminescence, 24 h; activity change, negative = cytotoxicity, % at 57.5 µM; 230 tested, under 10 active; also: % of control where 0% means no effect
* = called active by the depositor; ? = inconclusive; nt = not tested or not shown; [ ] = dose if it differs, or a comment. Only some compounds are listed: those with a hit (about 0.64% of all), similar ones and a draw of the others. Unless noted, calls follow the shape of the dose curve; as a rule, active = well fitted curve in the direction sought with a large enough effect; inconclusive = small, poorly fitted or top-dose-only effect, or another doubt; inactive = no such curve, though single readings can be large; an effect the other way counts as inactive or inconclusive.

SMILES	EPAC2 ag	IL2 activator	EPAC1 antag	EPAC1 ag	PKM2 act	EPAC2 antag	HeLa viability
COc1ccc(Br)cc1S(=O)(=O)Nc1ncccc1C	-10%	0	-26%	-15%	6.3µM*	-5%	0
Cc1cc2c(s1)c1c(C)nn(Cc3ccccc3F)c(=O)c1n2C	nt	nt	nt	nt	nt	nt	-3
O=S(=O)(c1cccc(F)c1)N1CCN(S(=O)(=O)c2ccc3c(c2)OCCO3)CC1	nt	nt	nt	nt	nt	nt	11
CC(C)(C)c1ccc(CN2N=Nc3ccccc3S2(=O)=O)cc1	16%	-2	4%	0%	3.2µM*	6%	?
COC(=O)c1c(NC(=O)C2CCCCC2)sc2c1CC(C)(C)NC2(C)C	10%	-4	19%	2%	1%	3%	nt
CC(=O)c1c(C)[nH]c(C(=O)NCc2ccccc2Cl)c1C	-4%	-2	-26%	-1%	7.9µM*	-1%[57.1 µM]	-3
O=C(CN1CCN(S(=O)(=O)c2ccc3c(c2)OCCO3)CC1)Nc1cccc(F)c1	5%	-2	4%	2%	nt	2%	nt
CNS(=O)(=O)c1ccc(CNC[C@H]2O[C@@H](n3cc(C)c(=O)[nH]c3=O)C[C@@H]2O)cc1	4%	3	14%	13%	nt	11%	nt
NS(=O)(=O)c1ccc(N/N=C/c2ccccc2C(=O)O)c([N+](=O)[O-])c1	6%	1	?	4%	3%	-6%	nt
CN(C(=O)COC(=O)c1cc(S(=O)(=O)N2CCOCC2)ccc1Cl)C1CCS(=O)(=O)C1 (configuration not stated)	3%	-4	9%	4%	nt	-1%	nt
Cc1cc2c(s1)c1cnn(Cc3ccc(Cl)cc3)c(=O)c1n2C	nt	nt	nt	nt	nt	nt	-17
CN(C)c1ccc(/C=N/NC(=O)c2ccccn2)cc1	11%	-2	-7%	4%	-54%	-1%	nt
CCN(C)C1CN(Cc2cn(Cc3cccc(Cl)c3)nn2)S(=O)(=O)C1 (configuration not stated)	2%	0	-9%	10%	nt	3%	nt
CCc1nnc(NC(=O)CSc2nnc(-c3ccc(NS(=O)(=O)c4ccccc4)cc3)o2)s1	2%	-1	?	4%	0.79µM*	-6%	6
O=S(=O)(c1ccc2ccccc2c1)N1CCCCCC1	8%	-1	-25%	13%	10%	?	nt
COc1ccc(S(=O)(=O)N2CCN(S(=O)(=O)c3ccc(OC)cc3)CC2)cc1	nt	nt	nt	nt	nt	nt	-3
O=C(c1ccc2c(=O)n(Cc3ccco3)c(=S)[nH]c2c1)N1CCN(Cc2ccccc2)CC1	-5%	-1	6%	11%	0.63µM*	-1%	-2
COc1ccc(-c2nn(Cc3ccccc3)cc2C(=O)N2CCN(c3ncccn3)CC2)cc1	1%	0	-3%	-4%	nt	-20%	nt
COc1cc(Cl)c(C)cc1NC(=O)CSc1ccc(C)cc1	3%	-4	-1%	9%	0%	-2%	nt
Cc1cc2c(s1)c1cnn(Cc3ccc(-c4ccccc4)cc3)c(=O)c1n2C	nt	nt	nt	nt	nt	nt	-1
O=S(=O)(c1cccc(Cl)c1)N1CCN(S(=O)(=O)c2ccc3c(c2)OCCO3)CC1	6%	-1	-11%	-4%	nt	3%	nt
O=S(=O)(c1c(F)cccc1F)N1CCN(S(=O)(=O)c2c(F)cccc2F)CC1	nt	nt	nt	nt	nt	nt	-17
C[C@@H](C(=O)Nc1ccc2ccccc2c1)[C@@H]1C[C@@]1(C)[C@@H](NS(=O)(=O)c1ccc(-c2ccccc2)cc1)c1ccccc1	nt	nt	nt	nt	-3%	nt	nt
O=S(=O)(c1ccc2c(c1)OCCO2)N1CCN(S(=O)(=O)c2ccccc2F)CC1	nt	nt	nt	nt	nt	nt	-6
Cc1cc2c(s1)c1cnn(Cc3ccc(C)c(F)c3F)c(=O)c1n2C	nt	nt	nt	nt	nt	nt	-10
SMILES	EPAC2 ag	IL2 activator	EPAC1 antag	EPAC1 ag	PKM2 act	EPAC2 antag	HeLa viability
Cn1c2cc([N+](=O)[O-])sc2c2cnn(Cc3ccccc3F)c(=O)c21	nt	nt	nt	nt	nt	nt	15
Cc1cc(NC(=O)c2cnn3c(C(F)(F)F)cc(-c4ccccc4)nc23)no1	-5%	0	-8%	6%	3.5µM*	-7%	28
COC(=O)C(C(=O)OC)c1ccc(-n2cccc2)cc1	2%	0	-13%	-2%	-2%	?	nt
COC(=O)[C@]1(C)N[C@H](CN(C)C(=O)Nc2ccccc2)[C@@H]2C(=O)N(C)C(=O)[C@@H]21	1%	0	-5%	-6%	nt	5%	nt
COc1ccc(C(=O)N2CCc3ccc(NC(=O)c4ccccn4)cc3C2)cc1F	4%	3	4%	3%	0%	-17%	nt
Cn1c2cc(C#N)sc2c2cnn(Cc3ccccc3F)c(=O)c21	nt	nt	nt	nt	nt	nt	-5
CCn1c(SCC(=O)Nc2cccc(O)c2)nc2c1c(=O)n(C)c(=O)n2C	5%	0	-2%	-9%	1.1µM*	15%	-5
Cc1ccc(NC(=O)Cn2sc3nc(C)cc(C)c3c2=O)c(Cl)c1	5%	0	-6%	-3%	3.5µM*	-4%	?
O=S1(=O)c2ccccc2N=NN1Cc1ccc(Cl)c(Cl)c1	nt	nt	nt	nt	26%	nt	nt
O=S(=O)(NCCCCCNS(=O)(=O)c1ccccc1)c1ccccc1	-5%	-1	3%	9%	1.4µM*	-3%	-8
O=C(NC(=S)/C(=C1\CCCCCN1)[N+](=O)[O-])c1ccccc1	5%	-1	-13%	-7%	nt	3%	nt
Cc1ccc(CNC(=O)Nc2ccccc2)cc1	3%	-1	-7%	-11%	0%	-3%	nt
CCCS(=O)(=O)Nc1c(C(=O)OC)[nH]c2ccccc12	3%	0	19%	3%	5%	25%	nt
CCc1ccc(C(=O)CSc2n[nH]c(-c3ccncc3)n2)cc1	6%	-3	-10%	1%	3%	3%	nt
O=C(Nc1ccc(C2SCCS2)cc1)c1ccccc1	-1%	0	13%	4%	-12%	8%	nt
COC(=O)c1cc2c(s1)c1cnn(Cc3ccccc3F)c(=O)c1n2C	nt	nt	nt	nt	nt	nt	2[23.3 µM]
